Molecules are shown by their SMILES. Values joined by “and” are separate entries in the source; they are usually repeats but may differ in a detail not shown here. Equal values may be shown once. Some structures have more than one record in an assay (separate samples or runs), and their calls can disagree. Active and inactive are the calls of the source. How the source made its calls: active means hit-call score of the fitted dose curve at least 0.9, where 1 is the maximum; inactive means score below 0.9.

Broadly, the AC50 is the midpoint of the concentration-response curve, whichever way the signal moves.

In experiment [1] the target is Paired box protein Pax-6 (Homo sapiens) (UniProt P26367). Briefly: ATG_Pax6_CIS: Attagene CIS-FACTORIAL HepG2 Assay for human Paired Box 6 (PAX6) (AID 2282956). The conditions noted are these: HepG2 CIS-FACTORIAL PAX6 reporter transcription, RNA readout; actives raise or lower the signal. An outline of the steps: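 HepG2 cells transiently transfected with cis-promoter-driven multiplexed reporter units sensing endogenous transcription factor activity; 24 h chemical exposure. Reporter mRNA quantified by RT-PCR, 6-FAM labelling, HpaI digestion and capillary electrophoresis; bidirectional fit versus DMSO baseline.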

Experiment [2] is described as follows: ATG_PXRE_CIS: Attagene CIS-FACTORIAL HepG2 Assay for human Pregnane X Receptor Element (PXRE) (AID 2282957). The conditions noted are these: HepG2 Attagene CIS-FACTORIAL PXRE reporter, mRNA; actives raise or lower the signal. An outline of the steps: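 Multiplexed cis-reporter assay in transiently transfected human HepG2 cells; 24 h chemical exposure. Reporter transcripts quantified by RT-PCR with fluorescent labeling and capillary electrophoresis.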

The nature of experiment [3]: ATG_PPRE_CIS: Attagene CIS-FACTORIAL HepG2 Assay for human Peroxisome Proliferator-activated Response Element (PPRE) (AID 2282958). Particulars: HepG2 PPRE cis-element reporter, Attagene transcription factor profiling; actives raise or lower the signal. An outline of the steps: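 Multiplexed reporter transcription units under cis-regulatory promoters were transfected into HepG2 cells to capture endogenous factor activity. A 24 h incubation preceded RNA isolation and fluorescent RT-PCR fragment analysis.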

A short description of experiment [4]: ATG_Sox_CIS: Attagene CIS-FACTORIAL HepG2 Assay for human SRY-box transcription factor (SOX) (AID 2282960). Particulars: HepG2 Attagene cis-factorial SOX reporter, mRNA; actives raise or lower the signal. An outline of the steps:
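After 24 h of chemical treatment, transfected HepG2 reporter cells are lysed for total RNA. Transcript levels come from RT-PCR with labelled primer extension and capillary electrophoresis, analysed bidirectionally versus DMSO.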

Experiment [5] concerns the target Transcription factor Sp1 (Homo sapiens) (UniProt P08047). Briefly: ATG_Sp1_CIS: Attagene CIS-FACTORIAL HepG2 Assay for human Specificity Protein 1 (Sp1) (AID 2282961). Particulars: HepG2 Sp1 cis-reporter transcription, actives raise or lower the signal. An outline of the steps:
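Sp1-driven reporter mRNA, read as capillary electrophoresis fluorescence after RT-PCR, in transiently transfected HepG2 cells dosed for 24 h; signal change in either direction relative to DMSO.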

The nature of experiment [6]: ATG_SREBP_CIS: Attagene CIS-FACTORIAL HepG2 Assay for human Sterol Regulatory Element Binding (SREBP) (AID 2282962). Particulars: HepG2 Attagene cis-factorial SREBP reporter, mRNA; actives raise or lower the signal. In a few lines:
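HepG2 cells transiently transfected with multiplexed cis-promoter reporter units sensing endogenous transcription factors; reporter mRNA measured 24 h after dosing by RT-PCR, 6-FAM labeling, HpaI digestion and capillary electrophoresis. Bidirectional fit versus DMSO.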

Experiment [7] concerns the target Signal transducer and activator of transcription 3 (Homo sapiens) (UniProt P40763). Briefly: ATG_STAT3_CIS: Attagene CIS-FACTORIAL HepG2 Assay for human Signal Transducer and Activator of Transcription 3 (STAT3) (AID 2282963). The conditions noted are these: HepG2, Attagene cis-factorial STAT3 reporter transcription; actives raise or lower the signal. An outline of the steps: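 Values derive from bidirectional fits relative to DMSO of reporter mRNA levels, measured by RT-PCR with capillary electrophoresis, in HepG2 cells carrying transiently transfected cis-regulated reporter units and exposed 24 h.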

Experiment [8] in a line: ATG_TCF_b_cat_CIS: Attagene CIS-FACTORIAL HepG2 Assay for human T-Cell-Factor with beta-catenin (TCF/b-cat) (AID 2282965). Particulars: HepG2 TCF/beta-catenin cis-reporter transcription, actives raise or lower the signal. In a few lines: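 Cells of the HepG2 line carry transiently transfected reporter units whose promoters respond to endogenous factors. Twenty-four hours post-dosing, reporter mRNA induction is measured by fluorescent RT-PCR and capillary electrophoresis, with DMSO as baseline.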

Experiment [9] in a line: ATG_TA_CIS: Attagene CIS-FACTORIAL HepG2 Assay for human TA Basal Promoter (AID 2282964). Particulars: HepG2 Attagene CIS-factorial TA basal promoter reporter; actives raise or lower the signal. An outline of the steps: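 HepG2 cells transiently transfected with multiple reporter units under cis promoter elements, reporting endogenous transcription factor activity; this endpoint tracks the TA basal promoter as background control. Reporter mRNA after 24 h dosing measured by RT-PCR/capillary electrophoresis; bidirectional fits versus DMSO.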

The nature of experiment [10]: ATG_RORE_CIS: Attagene CIS-FACTORIAL HepG2 Assay for human RAR-related Orphan Receptor Element (RORE) (AID 2282959). The conditions noted are these: HepG2 Attagene cis-factorial RORE reporter, mRNA; actives raise or lower the signal. An outline of the steps: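 Fluorescence intensity of reporter-specific cDNA fragments, separated by capillary electrophoresis, gives the signal. Source: HepG2 liver cells transiently transfected with cis-element reporters and exposed 24 h; DMSO-normalized bidirectional fit.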

Chain of Transcription factor Sp1 (Homo sapiens) (P08047 whole entry, looked up): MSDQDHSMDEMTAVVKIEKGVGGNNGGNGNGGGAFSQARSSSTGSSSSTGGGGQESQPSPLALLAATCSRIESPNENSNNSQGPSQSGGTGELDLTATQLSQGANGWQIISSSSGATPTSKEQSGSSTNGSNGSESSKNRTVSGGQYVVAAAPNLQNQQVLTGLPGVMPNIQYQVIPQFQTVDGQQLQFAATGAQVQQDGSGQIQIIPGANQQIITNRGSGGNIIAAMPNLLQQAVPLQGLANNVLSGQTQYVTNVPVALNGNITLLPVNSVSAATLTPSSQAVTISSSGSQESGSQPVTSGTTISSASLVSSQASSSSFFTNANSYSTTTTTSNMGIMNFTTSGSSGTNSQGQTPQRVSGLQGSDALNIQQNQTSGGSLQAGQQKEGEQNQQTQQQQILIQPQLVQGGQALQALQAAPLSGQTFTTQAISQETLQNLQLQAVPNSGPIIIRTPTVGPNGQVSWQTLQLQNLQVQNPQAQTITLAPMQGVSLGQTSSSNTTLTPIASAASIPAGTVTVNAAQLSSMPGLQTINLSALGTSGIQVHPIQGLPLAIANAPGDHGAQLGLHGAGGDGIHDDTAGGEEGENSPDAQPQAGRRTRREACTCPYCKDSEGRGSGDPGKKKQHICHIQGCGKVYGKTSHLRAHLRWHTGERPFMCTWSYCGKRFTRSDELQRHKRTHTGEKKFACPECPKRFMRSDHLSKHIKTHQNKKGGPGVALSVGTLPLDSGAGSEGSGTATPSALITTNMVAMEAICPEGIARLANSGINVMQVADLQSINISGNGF
Chain of Signal transducer and activator of transcription 3 (Homo sapiens) (P40763 whole entry, looked up): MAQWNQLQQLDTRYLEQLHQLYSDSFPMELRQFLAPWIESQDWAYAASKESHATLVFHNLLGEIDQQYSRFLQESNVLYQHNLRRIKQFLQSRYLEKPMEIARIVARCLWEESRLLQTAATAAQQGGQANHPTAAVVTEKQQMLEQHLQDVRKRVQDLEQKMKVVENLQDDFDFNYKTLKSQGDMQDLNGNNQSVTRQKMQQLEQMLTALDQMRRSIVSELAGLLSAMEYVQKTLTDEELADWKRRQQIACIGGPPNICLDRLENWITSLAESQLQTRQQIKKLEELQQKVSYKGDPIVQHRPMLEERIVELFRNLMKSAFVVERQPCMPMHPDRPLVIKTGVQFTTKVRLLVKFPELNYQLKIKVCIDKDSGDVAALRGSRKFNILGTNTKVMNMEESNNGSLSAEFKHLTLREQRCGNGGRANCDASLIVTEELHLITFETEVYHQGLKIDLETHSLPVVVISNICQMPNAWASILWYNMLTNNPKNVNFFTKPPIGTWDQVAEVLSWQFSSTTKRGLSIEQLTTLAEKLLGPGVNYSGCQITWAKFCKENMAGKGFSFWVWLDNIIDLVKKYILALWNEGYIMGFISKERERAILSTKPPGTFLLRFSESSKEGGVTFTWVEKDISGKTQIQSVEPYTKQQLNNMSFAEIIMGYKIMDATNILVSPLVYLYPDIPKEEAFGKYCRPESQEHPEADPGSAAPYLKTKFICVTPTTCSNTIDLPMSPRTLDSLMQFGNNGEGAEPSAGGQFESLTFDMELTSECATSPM
Chain of Paired box protein Pax-6 (Homo sapiens) (P26367 whole entry, looked up): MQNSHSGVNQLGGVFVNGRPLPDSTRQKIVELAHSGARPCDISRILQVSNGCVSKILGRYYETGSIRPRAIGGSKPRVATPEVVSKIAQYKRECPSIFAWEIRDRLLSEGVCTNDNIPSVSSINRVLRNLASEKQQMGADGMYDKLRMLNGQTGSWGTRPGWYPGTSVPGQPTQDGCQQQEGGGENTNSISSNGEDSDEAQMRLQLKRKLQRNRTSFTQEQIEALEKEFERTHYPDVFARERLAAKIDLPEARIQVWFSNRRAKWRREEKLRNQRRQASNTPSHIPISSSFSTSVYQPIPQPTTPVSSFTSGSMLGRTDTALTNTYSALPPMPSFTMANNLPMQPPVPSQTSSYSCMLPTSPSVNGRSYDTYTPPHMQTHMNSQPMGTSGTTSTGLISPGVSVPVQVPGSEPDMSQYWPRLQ

Take `CC(C)CCCCCCOC(=O)C1CCCCC1C(=O)OCCCCCCC(C)C` (stereo not given): the outcome in [1], in experiment [3], in [4], in [5], in experiment [6] and in experiment [7] was inactive. For the same compound, the compound was called inactive in experiment [8]. The AC50 in experiment [2] was 1.17 µM (active).

Turning to `NC(=O)NN=Cc1ccc([N+](=O)[O-])o1`, the outcome in [1], in experiment [2], in experiment [3], in experiment [4], in experiment [5] and in experiment [6] was inactive. For the same compound, the outcome in [7], in [9] and in experiment [8] was inactive.

Take `C[C@]12C=CC(=O)C=C1CC[C@H]1[C@@H]3C[C@@H](O)[C@](O)(C(=O)CO)[C@@]3(C)C[C@H](O)[C@@]12F`: the call in experiment [1], in experiment [2], in experiment [3], in [4], in experiment [5] and in [6] was inactive. Besides, the call in experiment [7], in [9] and in experiment [8] was inactive.

In the case of `C[Si](C)(C)C(F)(F)C(F)(F)C(F)(F)F`, the outcome in experiment [1], in experiment [2], in experiment [3], in experiment [4], in experiment [5] and in [6] was inactive. Moreover, the compound was classed as inactive in [7], in experiment [9] and in [8].

As for `Cc1ncc([C@@H](CCCCCCc2ccc3c(n2)NCCC3)CC(=O)O)cn1`, the compound was called inactive in [1], in experiment [3], in experiment [4], in experiment [5], in experiment [6] and in [7]. Further, in experiment [8], the compound was classed as inactive. Besides, in experiment [2], the AC50 was 27.6 µM (active).

In the case of `O=c1[nH]cnc2c1ncn2[C@H]1CC[C@@H](CO)O1`, the call in experiment [1], in experiment [2], in experiment [3], in experiment [10], in [4] and in experiment [5] was inactive. Besides, the result in experiment [6], in [7] and in experiment [8] was inactive.

For `Cn1c(=O)c2[nH]cnc2n(C)c1=O`, the result in experiment [1], in experiment [2], in experiment [3], in [4], in experiment [5] and in experiment [6] was inactive. Also, the call in [7] and in [9] was inactive. The AC50 in [8] is 100 µM (active).

Regarding `FC(F)C(F)(F)COCC1CO1` (stereo not given), the compound was called inactive in experiment [1], in [2], in experiment [3], in experiment [10], in [4] and in experiment [5]. For the same compound, the compound was classed as inactive in experiment [6], in [7], in [9] and in [8].

Consider `NNC(=O)c1ccncc1`, for which the outcome in experiment [1], in [2], in experiment [3], in experiment [10], in experiment [4] and in [5] was inactive. Also, the compound was called inactive in experiment [6], in experiment [7] and in [8].

With `O=C(Cl)C(F)(F)C(F)(F)C(F)(F)C(=O)Cl`, the result in experiment [1], in [2], in experiment [3], in experiment [10], in experiment [4] and in [5] was inactive. The outcome in [6], in experiment [7], in experiment [9] and in experiment [8] was inactive.

On to `Cc1cccc(O)c1C`, for which the compound was classed as inactive in experiment [1], in experiment [2], in experiment [3], in experiment [4], in experiment [5] and in [6]. The compound was called inactive in experiment [7] and in [8]. For the same compound, in [2], the AC50 was 31.1 µM (active).

In the case of `C=CCc1cc(S(=O)(=O)c2ccc(O)c(CC=C)c2)ccc1O`, the AC50 in experiment [1] is 33.4 µM (active); in experiment [2], 2.77 µM (active); in experiment [3] it was 8.96 µM (active); in experiment [6] it was 9.26 µM (active); in [8] it was 43.7 µM (active). Also, the outcome in experiment [4], in experiment [5] and in [7] was inactive.

Turning to `FC(F)=C(F)C(F)(F)C(F)(F)C(F)(F)C(F)(F)C(F)(F)C(F)(F)F`, the compound was classed as inactive in experiment [1], in experiment [2], in experiment [3], in experiment [10], in experiment [4] and in experiment [5]. Also, the compound was called inactive in [6], in experiment [7], in experiment [9] and in [8]. Besides, the AC50 in [8] is 234 µM (active).

Turning to `OC(O)(C(F)C(O)(O)C(F)(F)F)C(F)(F)F`, the call in [1], in experiment [2], in [3], in [10], in experiment [4] and in experiment [7] was inactive. The compound was called inactive in [9] and in [8]. Also, the concentration at half-maximal activity (AC50) in experiment [3] was 3.62 µM (active); in [5] it was 64.6 µM (active) and 96.6 µM (active); in experiment [6] it was 66.4 µM (active) and 37.5 µM (active); in experiment [8], 3.07 µM (active).

On to `OCCC(F)(F)C(F)(F)C(F)(F)C(F)(F)F`, for which the call in [1], in [2], in experiment [3], in experiment [10], in experiment [4] and in experiment [5] was inactive. The call in [6], in experiment [7] and in experiment [8] was inactive.

With `CCCCOC(=O)c1ccccc1`, the compound was called inactive in [1], in experiment [2], in [3], in [10], in experiment [4] and in experiment [5]. The result in experiment [6], in experiment [7] and in experiment [8] was inactive.

Regarding `Nc1ccn([C@@H]2O[C@H](CO)[C@@H](O)[C@@H]2O)c(=O)n1`, the compound was called inactive in experiment [1], in [2], in [3], in experiment [4], in experiment [5] and in experiment [6]. Further, the result in experiment [7], in experiment [9] and in experiment [8] was inactive.

For `c1ccc2cc3ccccc3cc2c1`, the result in experiment [1], in experiment [2], in experiment [3], in [10], in [4] and in experiment [5] was inactive. The compound was classed as inactive in [6], in experiment [7] and in experiment [8].

In the case of `CCCCN1C(=O)[C@@H]([C@H](O)C2CCCCC2)NC(=O)C12CCN(Cc1ccc(Oc3ccc(C(=O)O)cc3)cc1)CC2`, the call in [1], in [4], in experiment [5], in [6] and in [7] was inactive. In addition, the AC50 was 93.5 µM (active) in [2], 54 µM (active) in [3], 31.7 µM (active) in experiment [9] and 52.5 µM (active) in experiment [8].

The values above are taken from PubChem BioAssay (EPA / NIEHS).
